# Experiments:
# Conditions in all cases: concentration: 1 μM, replicates: in singlicate; n = 1
# CSNK1G1 = system: CSNK1G1
# CSNK1G2 = system: CSNK1G2
# CSNK1G3 = system: CSNK1G3
# CSNK2A1 = system: CSNK2A1
# CSNK2A2 = system: CSNK2A2
# CTK = system: T1, CTK
# T1 construct: gene MATK
# DAPK1 = system: DAPK1
# DAPK2 = system: DAPK2
# DAPK3 = system: DAPK3
# DCAMKL1 = system: T2, DCAMKL1
# T2 construct: gene DCLK1
# DCAMKL2 = system: T3, DCAMKL2
# T3 construct: gene DCLK2
# DCAMKL3 = system: T4, DCAMKL3
# T4 construct: gene DCLK3
# DDR1 = system: DDR1
# DDR2 = system: DDR2
# DLK = system: T5, DLK
# T5 construct: gene MAP3K12
# DMPK2 = system: T6, DMPK2
# T6 construct: gene CDC42BPG
# DMPK = system: DMPK
# DRAK1 = system: T7, DRAK1
# T7 construct: gene STK17A
# DRAK2 = system: T8, DRAK2
# T8 construct: gene STK17B
# DYRK1A = system: DYRK1A
# 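Also: KINOMEscan kinase panel screen.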
SMILES,%Inh (CSNK1G1) [%],%Inh (CSNK1G2) [%],%Inh (CSNK1G3) [%],%Inh (CSNK2A1) [%],%Inh (CSNK2A2) [%],%Inh (CTK) [%],%Inh (DAPK1) [%],%Inh (DAPK2) [%],%Inh (DAPK3) [%],%Inh (DCAMKL1) [%],%Inh (DCAMKL2) [%],%Inh (DCAMKL3) [%],%Inh (DDR1) [%],%Inh (DDR2) [%],%Inh (DLK) [%],%Inh (DMPK2) [%],%Inh (DMPK) [%],%Inh (DRAK1) [%],%Inh (DRAK2) [%],%Inh (DYRK1A) [%]
CN(C)CCOc1ccc(-c2cc(-c3ccc(Cl)c(O)c3)c(-c3ccncc3)[nH]2)cc1.Cl.Cl [SB-684387],36,0,37,24,32,3,14,0,22,21,0,10,56,38,14,41,29,20,0,0
N#Cc1cnc2cc(-c3cnc(CNCCN4CCOCC4)s3)ccc2c1Nc1ccc(Oc2ccccc2)cc1 [GW664114],19,0,25,0,5,26,26,0,2,19,0,0,21,11,91.2,0,0,2,0,38
COc1cccc(CC(=O)N2CCc3cc(-c4cn(C)c5ncnc(N)c45)ccc32)c1 [GSK2608899],23,5,29,14,15,0,2,0,21,26,0,14,97,27,36,53,25,4,0,6
COc1ccc(C2=C(Nc3cccc(O)c3)C(=O)NC2=O)cc1 [SB-390766],4,0,19,0,19,1,0,0,52,13,0,1,1,17,19,0,0,3,0,70
Fc1cc(Cl)ccc1Nc1ccnc2cc(-c3ccc(CN4CCOCC4)o3)ccc12 [GW560109],7,0,7,0,86,28,0,0,10,12,0,0,97.9,60,28,0,16,0,0,11
Cc1ccc(NC(=O)c2ccnc(N3CCCCC3)c2)cc1-c1ccc(C(=O)NCC2CC2)cc1 [GW775610],0,20,0,0,0,25,100,0,12,0,0,4,99,93.6,5,0,0,0,0,40
Cc1ccc(O)cc1Nc1ccnc2ccc(C(C)(C)C)cc12 [GW856805],19,5,0,1,7,21,13,8,7,2,18,0,40,60,0,5,3,12,0,0
CSc1ccc(NC2=C(c3ccc(Cl)cc3)C(=O)NC2=O)cc1 [SB-317658],0,15,0,0,25,19,0,0,0,0,2,12,0,5,0,10,8,12,0,1
CN(C)c1ncnc2nc[nH]c12 [SKF-31736],3,0,0,0,5,36,7,3,20,32,0,0,0,35,12,0,2,0,0,0
Cn1cc(-c2ccc3c(c2)CCN3C(=O)Cc2cc(F)cc(C(F)(F)F)c2)c2c(N)ncnc21 [GSK2635225],22,12,15,2,0,0,21,6,19,3,0,0,100,85,23,0,0,0,0,4
